Gal4-VP16 FLuc = VP16 counterscreen qHTS for inhibitors of ROR gamma transcriptional activity | AID 2546, 2010 | Potency, µM (top dose mostly 53.6 µM), for inactives: top-dose activity, negative = inhibition, actives largely listed as inhibitors | Drosophila S2 Gal4-VP16 UAS-luciferase, luminescence, 20 h | hit rate 3.5% among 310,000;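 note: Gal4-VP16 expression switched on by copper sulfate through the metallothionein promoter; nearly all actives have a fitted effect of over 50% in size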
RORg inh = qHTS for inhibitors of ROR gamma transcriptional activity; hit rate 5.4% among 310,000; Nuclear receptor ROR-gamma (Mus musculus), P51450; Potency, µM (titrated, usually from 53.6 µM), inactives show top-dose activity change, negative = inhibition, most hits filed as inhibitors; Drosophila S2 Gal4-RORgamma UAS-luciferase reporter, 20 h; AID 2551, 2010; note: nearly all actives have a fitted effect of over 60% in size
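Luminescence from a UAS-regulated Photinus luciferase reporter in stably transfected Drosophila Schneider cells is measured; decreased signal marks ROR gamma inhibition. Fusion expression is induced by 700 uM copper sulfate for 20 hr.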
ALDH1A1 block = qHTS Assay for Inhibitors of Aldehyde Dehydrogenase 1 (ALDH1A1). Aldehyde dehydrogenase 1A1 (Homo sapiens), P00352. Purified ALDH1A1, NADH fluorescence, propionaldehyde substrate. Potency, µM (doses to about 75.3 µM), inactives show top-dose activity, negative = inhibition, hits mostly inhibitors. hit rate 7.3% among 220,000. AID 1030, 2008; active = well fitted inhibition curve with a large enough effect, not every such curve was filed as active; inconclusive = small, poorly fitted or top-dose-only effect, or another doubt; inactive = no such curve, though single readings can be large or run the other way;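 note: plate controls were no enzyme wells and a reference inhibitor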
Sfp inh = qHTS Assay for Inhibitors of Bacillus subtilis Sfp phosphopantetheinyl transferase (PPTase); Potency, µM, without a hit: largest response in the series, negative = inhibition, actives largely listed as inhibitors; 4'-phosphopantetheinyl transferase ffp (Bacillus subtilis), Q9F4F7; Biochemical Sfp PPTase activity, qHTS; hit rate 3.5% among 310,000;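 note: the enzyme is Sfp with the accession as filed and its product quenches rhodamine fluorescence; 0% = enzyme reaction without inhibitor and -100% = no enzyme wells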
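Fluorescence-quenching assay: 15 nM Sfp-PPTase preincubated 15 min at room temperature with compound, then 5 uM rhodamine-CoA and 12.5 uM BHQ-2-labelled YbbR peptide added. Fluorescence (ex 525/em 598 nm) read at start and after 30 min; difference gives rate.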
PLK1 PBD inh = qHTS for Inhibitors of PLK1-PDB (polo-like kinase 1 - polo-box domain): Primary Screen; Plk1 PBD binding of FITC phosphopeptide, fluorescence polarization; Potency, µM, without a hit: max response, negative = inhibition, most hits filed as inhibitors; Serine/threonine-protein kinase PLK1 (Homo sapiens), P53350; hit rate 2.8% among 360,000; note: series mostly up to about 57 µM; nearly all actives have a fitted effect of over 65% in size
Target sequence (P53350 whole entry, looked up, the tested form may be a part): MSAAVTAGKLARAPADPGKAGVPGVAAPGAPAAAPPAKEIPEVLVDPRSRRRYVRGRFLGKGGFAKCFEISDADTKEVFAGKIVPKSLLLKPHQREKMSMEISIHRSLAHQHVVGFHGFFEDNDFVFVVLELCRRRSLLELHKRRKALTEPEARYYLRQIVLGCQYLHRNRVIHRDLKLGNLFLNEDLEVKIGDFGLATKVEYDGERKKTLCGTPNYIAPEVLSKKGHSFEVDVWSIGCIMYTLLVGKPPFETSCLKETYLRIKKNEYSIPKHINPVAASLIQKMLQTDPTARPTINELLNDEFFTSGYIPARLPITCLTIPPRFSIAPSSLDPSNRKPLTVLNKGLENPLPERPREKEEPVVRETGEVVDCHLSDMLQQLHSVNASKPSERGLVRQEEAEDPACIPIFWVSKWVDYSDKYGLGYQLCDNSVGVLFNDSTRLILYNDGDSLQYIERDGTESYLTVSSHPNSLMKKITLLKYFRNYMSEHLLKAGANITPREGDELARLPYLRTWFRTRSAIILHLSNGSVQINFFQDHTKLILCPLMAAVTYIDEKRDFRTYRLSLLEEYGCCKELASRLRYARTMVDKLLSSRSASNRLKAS
* = called active by the depositor; ? = inconclusive; . = not tested or not shown; [ ] = dose if it differs, or a comment. Rows were chosen to be rich in hits. Some 12% of all compounds tested hit in one or more screens of this group. Unless noted, calls come from the whole dose curve; as a rule, active = well fitted curve in the direction sought with a large enough effect; inconclusive = small, poorly fitted or top-dose-only effect, or another doubt; inactive = no such curve, though single readings can be large; an effect the other way counts as inactive or inconclusive. Unless noted, % is set by controls: 0 for no effect and ±100 for the full control effect; potency is the fitted concentration of half-maximal effect.

SMILES	Gal4-VP16 FLuc	RORg inh	ALDH1A1 block	Sfp inh	PLK1 PBD inh
Nc1ccn([C@@H]2O[C@H](CNCC3=CCOc4ccc(O)cc43)[C@@H](O)[C@H]2O)c(=O)n1	.	.	.	.	-13%
OCCCNc1ncnc2c1ncn2[C@H]1CN(Cc2ccc(Cl)cc2)C[C@@H](CO)O1	.	.	.	.	-10%
COCC(=O)Nc1nnc(Cc2ccc(OC)c(OC)c2)s1	2%	-4%	15%	1%	-3%
O=C(O)COc1ccc(/C=N/n2cnc3scc(-c4cccs4)c3c2=O)cc1	-6%	-5%	7.1µM*	-25%	-10%
Cc1ccc(Cl)cc1-c1cc(C(=O)NCc2cc(C(F)(F)F)cc(C(F)(F)F)c2)[nH]n1	.	.	.	.	4%
N#C/C(=C\c1ccc(-c2ccc([N+](=O)[O-])cc2)o1)C(=O)Nc1nc(-c2cccs2)cs1	1%	8%	.	-20%	-14%
COc1ccc(C(=O)NCCCN2CCN(CCCNC(=O)c3ccc(OC)c(OC)c3)CC2)cc1OC	.	.	.	.	-13%
COc1ccc(S(=O)(=O)Nc2ccc3c(c2)C(=O)N([C@H](C)CO)C[C@H](C)[C@@H](CN(C)C(=O)Nc2ccc(C(F)(F)F)cc2)OCCCC[C@H](C)O3)cc1	.	.	.	.	-1%
Cc1ccc(OCC(=O)c2cc(C)n(CC(F)(F)F)c2C)c([N+](=O)[O-])n1	9%	37%	20µM*	8%	-9%
O=S(=O)(NCc1ccccc1)c1ccc(NC(=S)NCc2ccco2)cc1	-16%	?	.	-24%	-20%
O=C1NC(=O)/C(=C/c2ccc(-c3cc(C(=O)O)ccc3Cl)o2)S1	-10%	28%	.	32µM*	?
CN(C1CCCCC1)S(=O)(=O)c1cn(C)c(=O)n(C)c1=O	.	.	.	.	-7%
Nc1ccc(Cl)cc1Cl	-2%	-1%	-6%	.	.
CNC(=S)NNc1nncc2ccccc12	4.5µM*	5µM*	?	22µM*	-1%
ON=Cc1ccnc2ccccc12	.	.	.	.	0%
Cc1ccccc1CN1C(=O)CN(S(C)(=O)=O)CC1(C)C(=O)Nc1ccc2c(c1)OCCO2 (stereo not drawn)	.	.	.	.	-10%
CCOC(=O)N1CCN(c2nc(N(c3ccccc3)c3ccccc3)nc(-n3ccnc3)n2)CC1	0%	8%	.	?	.
CCOc1ccc(-c2cc(NC(=O)c3c(F)cccc3F)c(C(=O)O)s2)cc1	-15%	44%	.	-6%	34µM*
CC(C)(C)NC(=O)C(c1ccncc1)N(Cc1ccco1)C(=O)c1ccc(-c2ccccc2)[nH]1 (stereo not drawn)	18µM*	7.1µM*	?	-90%	-21%
Cc1[nH][nH]c(=O)c1C(c1ccc(-c2ccc(Cl)c(C(=O)O)c2)o1)c1c(C)[nH][nH]c1=O	-6%	8%	10µM*	-72%	?
CC1CN(C(=S)Nc2ccc(Br)cc2)CC(C)O1 (stereo not drawn)	?	?	.	11%	-7%
CN1CCN(C(=S)Nc2ccccc2Cl)CC1	4%	-8%	-6%	13%	-7%
CC(=O)N1CCc2cc(S(=O)(=O)NC3CCCc4ccccc43)ccc21 (stereo not drawn)	20µM*	?	-4%	12%	-12%
C[C@@H](C(=O)Nc1ccc2ccccc2c1)[C@@H]1C[C@@]1(C)[C@@H](NC(=O)c1ccncc1Cl)c1ccccc1	-9%	6%	0%	7%	.
Cc1ccc(Cl)cc1NC(=S)N/N=C/c1cccc2ccccc12	2.5µM*	0.79µM*	?	21%	-14%
SMILES	Gal4-VP16 FLuc	RORg inh	ALDH1A1 block	Sfp inh	PLK1 PBD inh
COc1ccc(OC)c(NC(=O)Nc2nnc([C@@H]3O[C@H](CO)[C@@H](O)[C@H]3O)s2)c1	.	.	.	.	-12%
CCOC(=O)C1=C(c2ccccc2)OC(N)=C(C#N)C1c1ccc(Cl)s1 (stereo not drawn)	?	?	1.8µM*	-13%	0%
COc1cccc(/C=N/NC(=S)NC2CC3CCC2C3)c1OC (stereo not drawn)	2.8µM*	1.6µM*	?	15%	-3%
O=C(O)/C=C\C(=O)Nc1cccc2c1-c1ccccc1C2=O	.	.	1%[13.5 µM]	.	.
COc1ccc(/C=N/NC(=O)CN2CCSCC2)cc1C	-20%	-10%	10µM*	-26%	1%
Cc1noc(NS(=O)(=O)c2ccc(N/C=C/C(=O)c3ccc(F)cc3)cc2)c1C	-3%	8%	12%	-16%	-11%
Clc1ccc(-n2ncc3c(NCc4cccs4)ncnc32)cc1	?	27%	1.6µM*	12%	-6%
OCc1cccc(-c2csc(C(O)c3ccco3)n2)c1 (stereo not drawn)	.	.	.	.	-13%
O=C(CC(=O)Nc1cccc(F)c1)Nc1cccc(F)c1	21%	28%	.	17%	-23%
